# PubChem BioAssay (NCATS)
# Records with an inconclusive call do not appear. A number with no mark means an inactive call. Activity calls are given as the source filed them. Calls follow the shape of the dose curve; as a rule, active = well fitted curve in the direction sought with a large enough effect; inconclusive = small, poorly fitted or top-dose-only effect, or another doubt; inactive = no such curve, though single readings can be large; an effect the other way counts as inactive or inconclusive.
# System: not listed separately
# Test: qHTS for Inhibitors of the Aldehyde Dehydrogenase Family (ALDH1A2, ALDH1A3, ALDH2, ALDH3A1) (AID 2061307); also: nearly all actives have a fitted effect of over 50% in size; as to Potency: test system not described further here; as to activity change, negative = inhibition: % is scaled to controls: 0 for no effect and ±100 for the full control effect
# Conditions: ALDH inhibition qHTS; series mostly up to 50.3 µM; activity change, negative = inhibition: at the top concentration
# Potency is read from the fitted curve at half-maximal effect.
Structure (SMILES),Potency,"activity change, negative = inhibition"
COc1cccc(Nc2nc(C#N)nc(NC3CCCC3)n2)c1,10.1 µM (active),
S=C(Nc1cc(Cl)ccn1)N1CCN(c2ccc(Cl)c(Cl)c2)CC1,6.31 µM (active),
CCOc1ccc(-c2nc(CSCC(=O)N3CCN(c4cccc(C(F)(F)F)c4)CC3)c(C)o2)cc1,7.94 µM (active),
Cc1cc(F)ccc1[C@H]1C[C@@H](N2CCN3C(=O)CC[C@H]3C2)CCN1C(=O)N(C)[C@H](C)c1cc(C(F)(F)F)cc(C(F)(F)F)c1,,37.3%
Cc1ccc(CNc2ccc(N3CCN(C)CC3)cc2)cc1,,1.37%
FC(F)(F)c1ccc(-c2nc(-c3nnc4n3CCCCC4)c(C(F)(F)F)o2)cc1,,4.96%
Clc1cccc(-c2ccc(C3Nc4cccc5cccc(c45)N3)o2)c1,10.1 µM (active),
O=C([C@H](Cc1ccc(O[S+](=O)([O-])c2cccc3cccnc23)cc1)N[S+](=O)([O-])c1ccccn1)N1CCN(c2ccccc2)CC1,,-3.91%
O=S(=O)(Nc1cc(O)cc2cccnc12)c1ccc(Br)s1,,-41.8%
CN1CCN(c2cccc(Nc3nn4c(=O)c5ccc(F)cc5nc4s3)c2)CC1,,34.5%
COc1ccc(-c2cncc(NC(=O)c3cccs3)c2)cc1OC,,-13.8%
N[C@@H](CC(=O)O)C(=O)Nc1ccc(Cl)cc1C(=O)c1ccc[nH]1,,-7.98%
CC(C)(C)OC(=O)N1CCN(c2ccc(NCc3ccc(-c4ccc(C(C)(C)C)cc4)o3)cc2)CC1,,1.81%
CC(C)N1CCc2c(sc(NC(=O)C(F)(F)F)c2-c2nc3ccccc3s2)C1,8.96 µM (active),
COc1ccc(C2Nc3ccccc3C(=O)N2Cc2ccccc2)cc1COc1cccc(Cl)c1 (stereo not drawn),5.65 µM (active),
Cc1cc2c(s1)c1cnn(Cc3ccc(-n4cncn4)cc3)c(=O)c1n2C,14.1 µM (active),
O=C(Nc1ccc2ccccc2c1)Nc1nnc(Br)s1,15.8 µM (active),
C[C@H](N)C(=O)Nc1cccc(-c2nn3c(=O)cc(N4CCNCC4)nc3s2)c1,,64.8%
CN[C@@H]1[C@H](O[C@H]2[C@H](O[C@@H]3[C@@H](O)[C@H](O)[C@@H](N=C(N)N)[C@H](O)[C@H]3N=C(N)N)O[C@@H](C)[C@]2(O)C=O)O[C@@H](CO)[C@H](O)[C@H]1O,,-5.66%
COc1ccc(C(=O)N(Cc2ccccc2)Cc2ccc(OC)c(COc3ccc(NC(C)=O)cc3)c2)c(O)c1,,-24%

Structure (SMILES),Potency,"activity change, negative = inhibition"
Cc1cc(N[S+](=O)([O-])c2cc3c(cc2Cl)NC(=O)CO3)ccc1Cl,,-6.64%
N#Cc1nc(Nc2cccc(F)c2)nc(NC2CCCC2)n1,3.55 µM (active),
CCn1cc2nc(SCc3cccc(C)c3)n(CCc3ccccc3)c(=O)c2n1,3.98 µM (active),
COc1ccc(-n2cnc3cc(C(=O)N4CCCCC4)ccc32)cc1,,-23.9%
O=S(=O)(NCCCCCCNS(=O)(=O)c1c(F)cccc1F)c1ccc2c(c1)OCCO2,5.01 µM (active),
O=C(C1CCN(Cc2ccccc2-c2ccccc2F)CC1)N1CCC(Cc2ccccc2)CC1,,-11.2%
Cc1nc(C2=NC(c3ccccc3Cl)C3=C(CCCC3=O)N2)cs1 (stereo not drawn),,-27.9%
CC1CCN(c2ccc(CNC(=O)CC3CCOCC3)cc2)CC1,,-10.1%
CC(C)(C)OC(=O)N1CCN(c2ccc(NCc3coc(-c4ccc(C#N)cc4)c3)cc2)CC1,,-1.81%
Cn1nnnc1Sc1ncnc2scc(-c3cccc(Br)c3)c12,,-8.6%
FC(F)(F)c1cnc(N2CCN(C(=S)Nc3cc(Cl)ccn3)CC2)c(Cl)c1,5.65 µM (active),
Cc1ccc(NC(=O)CN2C(=O)N/C(=C\c3cccn3-c3ccc(P(=O)(O)O)cc3)C2=O)cc1,,0.259%
CC(=O)N1CCN(c2ccc(NCc3ccc(-c4cccc(Cl)c4)o3)cc2)CC1,1.59 µM (active),
COc1ccccc1-c1no[n+]([O-])c1C#N,3.18 µM (active),
CNC(=O)c1cc(Oc2ccc3nc(N[C@@H]4CCCC[C@H]4O)sc3c2)ccn1,10.1 µM (active),
Cc1cc2c(c(=O)[nH]1)OC(C(O)CC(C)C)O2 (stereo not drawn),,-6.31%
COc1ccc(C2Nc3ccccc3C(=O)N2Cc2ccc(C(C)(C)C)cc2)cc1COc1ccc(NC(C)=O)cc1 (stereo not drawn),3.57 µM (active),
CC(=O)Nc1sc2c(c1-c1ccc(C(F)(F)F)cc1)CCNC2,,-3.94%
O=c1cc(-c2ccccn2)oc2c(Nc3ccccc3)nccc12,,-20.2%

# Target: Aldehyde dehydrogenase, mitochondrial (Homo sapiens) (UniProt P05091)
# Test: qHTS for Inhibitors of the Aldehyde Dehydrogenase Family (ALDH2) Primary screen (AID 2061308); also: nearly all actives have a fitted effect of over 55% in size;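 as to activity change, negative = inhibition: plate controls were vehicle for no effect and reference inhibitor for full effect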
# Conditions: ALDH2 enzyme inhibition qHTS, 1536-well; series mostly up to 56 µM; activity change, negative = inhibition: at the top concentration
Structure (SMILES),"activity change, negative = inhibition",Potency
COc1cccc(Nc2nc(C#N)nc(NC3CCCC3)n2)c1,-5.16%,
S=C(Nc1cc(Cl)ccn1)N1CCN(c2ccc(Cl)c(Cl)c2)CC1,,3.98 µM (active)
Cc1ccc(CNc2ccc(N3CCN(C)CC3)cc2)cc1,-0.479%,
FC(F)(F)c1ccc(-c2nc(-c3nnc4n3CCCCC4)c(C(F)(F)F)o2)cc1,-6.82%,
O=C([C@H](Cc1ccc(O[S+](=O)([O-])c2cccc3cccnc23)cc1)N[S+](=O)([O-])c1ccccn1)N1CCN(c2ccccc2)CC1,-10%,
CN1CCN(c2cccc(Nc3nn4c(=O)c5ccc(F)cc5nc4s3)c2)CC1,6.16%,
COc1ccc(-c2cncc(NC(=O)c3cccs3)c2)cc1OC,5.37%,
N[C@@H](CC(=O)O)C(=O)Nc1ccc(Cl)cc1C(=O)c1ccc[nH]1,-13.2%,
CC(C)(C)OC(=O)N1CCN(c2ccc(NCc3ccc(-c4ccc(C(C)(C)C)cc4)o3)cc2)CC1,-16.9%,
CC(C)N1CCc2c(sc(NC(=O)C(F)(F)F)c2-c2nc3ccccc3s2)C1,,31.6 µM (active)
COc1ccc(C2Nc3ccccc3C(=O)N2Cc2ccccc2)cc1COc1cccc(Cl)c1 (stereo not drawn),1.01%,
Cc1cc2c(s1)c1cnn(Cc3ccc(-n4cncn4)cc3)c(=O)c1n2C,-12.7%,
O=C(Nc1ccc2ccccc2c1)Nc1nnc(Br)s1,0.343%,
C[C@H](N)C(=O)Nc1cccc(-c2nn3c(=O)cc(N4CCNCC4)nc3s2)c1,-9.11%,
COc1ccc(C(=O)N(Cc2ccccc2)Cc2ccc(OC)c(COc3ccc(NC(C)=O)cc3)c2)c(O)c1,-0.391%,
Cc1cc(N[S+](=O)([O-])c2cc3c(cc2Cl)NC(=O)CO3)ccc1Cl,-4.24%,
N#Cc1nc(Nc2cccc(F)c2)nc(NC2CCCC2)n1,1.31%,
COc1ccc(-n2cnc3cc(C(=O)N4CCCCC4)ccc32)cc1,,inactive
O=S(=O)(NCCCCCCNS(=O)(=O)c1c(F)cccc1F)c1ccc2c(c1)OCCO2,19.7%,
Cc1nc(C2=NC(c3ccccc3Cl)C3=C(CCCC3=O)N2)cs1 (stereo not drawn),-13.3%,
CC(C)(C)OC(=O)N1CCN(c2ccc(NCc3coc(-c4ccc(C#N)cc4)c3)cc2)CC1,,2 µM (active)
Cn1nnnc1Sc1ncnc2scc(-c3cccc(Br)c3)c12,10.2%,
FC(F)(F)c1cnc(N2CCN(C(=S)Nc3cc(Cl)ccn3)CC2)c(Cl)c1,,12.6 µM (active)
Cc1ccc(NC(=O)CN2C(=O)N/C(=C\c3cccn3-c3ccc(P(=O)(O)O)cc3)C2=O)cc1,7.7%,
CC(=O)N1CCN(c2ccc(NCc3ccc(-c4cccc(Cl)c4)o3)cc2)CC1,,2.24 µM (active)
COc1ccccc1-c1no[n+]([O-])c1C#N,5.26%,
CNC(=O)c1cc(Oc2ccc3nc(N[C@@H]4CCCC[C@H]4O)sc3c2)ccn1,14.5%,
COc1ccc(C2Nc3ccccc3C(=O)N2Cc2ccc(C(C)(C)C)cc2)cc1COc1ccc(NC(C)=O)cc1 (stereo not drawn),-8.09%,
CC(=O)Nc1sc2c(c1-c1ccc(C(F)(F)F)cc1)CCNC2,4.38%,
